As usually defined, the inhibition is the relative decrease from the control value, in per cent.

This is one part of the list. Calls of active or inactive are those of the source. Rule as the data show it: active = inhibition above about 40%; inactive = the rest.

The target of this assay is Runt-related transcription factor 1 (Homo sapiens) + Core-binding factor subunit beta (Homo sapiens) (UniProt Q01196+Q13951). In words: Runt domain/CBFb interaction disruptors – biochemical, TR-FRET (AID 1502). The following applies: TR-FRET RUNX1 Runt domain-CBFb binding; at 20 µM; active compounds read high. Background: TR-FRET usually uses a lanthanide donor and a delayed reading to cut background.
Sequence of Runt-related transcription factor 1 (Homo sapiens) + Core-binding factor subunit beta (Homo sapiens) (Q01196 whole entry, looked up, the tested form may be a part): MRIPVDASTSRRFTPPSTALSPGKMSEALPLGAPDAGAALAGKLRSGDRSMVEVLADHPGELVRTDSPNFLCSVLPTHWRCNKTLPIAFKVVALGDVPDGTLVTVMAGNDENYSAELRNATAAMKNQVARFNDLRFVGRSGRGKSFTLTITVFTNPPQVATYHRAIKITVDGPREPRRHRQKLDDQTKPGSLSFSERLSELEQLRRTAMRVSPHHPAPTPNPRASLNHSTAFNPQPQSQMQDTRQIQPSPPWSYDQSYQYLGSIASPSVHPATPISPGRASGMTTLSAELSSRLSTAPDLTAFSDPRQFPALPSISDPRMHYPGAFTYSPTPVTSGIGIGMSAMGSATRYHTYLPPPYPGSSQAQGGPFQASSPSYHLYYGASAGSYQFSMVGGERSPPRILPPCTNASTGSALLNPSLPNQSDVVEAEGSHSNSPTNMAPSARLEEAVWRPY
Sequence of Runt-related transcription factor 1 (Homo sapiens) + Core-binding factor subunit beta (Homo sapiens) (Q13951 whole entry, looked up, the tested form may be a part): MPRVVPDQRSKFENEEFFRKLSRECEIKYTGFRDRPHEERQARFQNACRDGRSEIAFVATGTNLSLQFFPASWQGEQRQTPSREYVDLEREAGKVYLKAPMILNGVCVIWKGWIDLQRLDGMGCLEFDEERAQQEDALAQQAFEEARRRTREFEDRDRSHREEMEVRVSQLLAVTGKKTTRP
Take `N#Cc1c(N)n(CCOC(=O)c2ccc(Cl)cc2)c2nc3ccccc3nc12`: the inhibition was 4% (inactive). In the case of `Cc1ccc(-c2cn3cc([N+](=O)[O-])ccc3n2)cc1` it was -11.5% (inactive); in that of `O=c1[nH]c2ccccc2n2c(-c3ccccc3)nnc12`, 66.7% (active). In the case of `CCN1/C(=C/C(=S)Nc2ccccc2)Sc2ccccc21` it was -2.1% (inactive); in that of `CC(C)Cn1c(CCC(=O)O)ccc1-c1cccs1`, 17% (inactive); in that of `OCCN1CCN(C(=S)c2ccc(-c3ccccc3)cc2)CC1`, 15.5% (inactive). In the case of `COc1cccc2sc(Nc3nc(C)c(C(C)=O)s3)nc12` it was 0.6% (inactive); in that of `CCCN1C2=C(C(=O)CCC2)C(c2ccc(O)c(Br)c2)C2=C1CCCC2=O`, 29.9% (inactive); in that of `CC(C)(C)OC(=O)c1c(N)n(CCCN2CCCC2=O)c2nc3ccccc3nc12`, 34.4% (inactive).

Regarding `CCN1C(=O)/C(=C2/Sc3ccccc3N2CCCS(=O)(=O)O)SC1=S`, the inhibition was 10.7% (inactive).

Consider `O=c1cc(CN2CCN(S(=O)(=O)/C=C/c3ccccc3)CC2)c2ccc(O)cc2o1`, for which the inhibition is 34.5% (inactive).
